# Reference: PubChem BioAssay (NCI)
# Compounds without any hit were thinned out: in the full panel of roughly 83,000, 20% have a hit.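 Testing used 96-well plates and a 48-hour single-concentration exposure. Example: -40 means 40% of the starting cells died.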 Values without a mark were called inactive. Active and inactive are the calls of the source. Rule for the calls: active = growth percent below 10; inactive = the rest.
# Test system: MDA-MB-468 breast
# Assay: NCI-60 one-dose screen, 48 h (100 = growth as untreated, 0 = no growth, -100 = all killed)
# Conditions: 10 µM unless noted
row,Compound,growth
1,CC1CCNC(C)C1 (stereo not given),99.2%
2,COc1ccc2[nH]c(=O)c3c4ccccc4cn3c2c1,38%
3,Oc1[nH]c2ccccc2c1/C=c1/cc2c(c(-c3ccc(F)cc3)n1)=Nc1ccccc1-2,-60.8% (active)
4,NC(=O)NO,109%
5,Cc1nn(-c2ccccc2)cc1/C=C1\SC(N2CCCCC2)=NC1=O,96.3%
6,c1ccc(CNc2nc(Nc3ccc(-c4nc5ccccc5[nH]4)cc3)c3cn[nH]c3n2)cc1,-22% (active)
7,Nc1n[nH]c2ccc([C@@H]3Nc4cc5c(cc4[C@H]4C6CCC(C6)[C@@H]34)C(=O)NC5)cc12 (stereo not given in full),-9.96% (active)
8,CCOC(=O)C/C(=N\Nc1cc(=O)[nH]c2ccc(Br)cc12)C(=O)OCC,99.3%
9,C#C[C@]1(O)CC[C@H]2[C@@H]3CC=C4c5sc(NCc6ccccc6)nc5CC[C@]4(C)[C@H]3CC[C@@]21C,45.4%
10,O=C1c2ccccc2C(=O)c2c1oc1c2c(=O)[nH]c2ccccc21,-8.43% (active)
11,Cc1cc(-c2ccc(N=Nc3ccc4c(S(=O)(=O)O)cc(S(=O)(=O)O)c(N)c4c3O)c(C)c2)ccc1N=Nc1ccc2c(S(=O)(=O)O)cc(S(=O)(=O)O)c(N)c2c1O,98.2%
12,O=C(NC1CCCC1)c1ccc(N2CCC(NCc3cccc(C(F)(F)F)c3)CC2)cc1,77.7%
13,COc1ccc(OC)c(-c2cn3nc(-c4c[nH]c5ccc(Br)cc45)sc3n2)c1,59.1%
14,CNC(=O)c1cc(Oc2ccc3nc(NC(=O)c4cccc(C(F)(F)F)c4)sc3c2)ccn1,106%
15,CS(=O)(=O)Nc1cc(-c2ccc3ncc(C#N)c(NCc4ccccc4F)c3c2)cnc1Cl,-16.8% (active)
16,CC(=O)C1C(=O)C(=O)N(c2ccc(Cl)c(Cl)c2)C1=O (stereo not given),115%
17,O=C(c1cccc(Br)c1)N1CCN(c2ccnc3cc(Cl)ccc23)CC1,66%
18,COc1ccc(C(=S)c2cc(OC)c(OC)c(OC)c2)cc1OC(=O)CCl,47.5%
19,COc1ccc(-c2nn(-c3cccc(Cl)c3)cc2-c2c(C#N)c(=O)n3[nH]c(-c4ccc(C)cc4)nc3c2C#N)cc1,-1.87% (active)
20,COc1ccc(/C=C2\Oc3cc(OCCCN4CCCC4)ccc3C2=O)c(OC)c1,62%

row,Compound,growth
1,C#C[C@@]1(O)[C@@H](CO)O[C@@H](n2cc(-c3ccco3)c3c(N)ncnc32)[C@@H]1O,49.5%
2,COC(=O)/C=C/c1cc(O)c2oc(-c3ccc(O)c(O)c3)c(C(=O)OC)c2c1,26.7%
3,CN(C)c1ccc(CNCCO)cc1,105%
4,CCOC(=O)C1=C(C)N=c2s/c(=C\c3cc(Cl)ccc3O)c(=O)n2C1c1ccc(OC)cc1 (stereo not given),94.8%
5,CCc1onc(-c2ccc(OC)cc2)c1-c1ccccc1OCCN(CC)CC,80%
6,O=C(Nc1ccc(F)c(F)c1)c1cc(-c2ccc(F)cc2F)ccc1O,-8.51% (active)
7,CCOC(=O)c1cc(-c2ccc([N+](=O)[O-])cc2)n(-c2ccc(C(=O)O)c(O)c2)c1C,58.8%
8,NC(=O)c1ccc(C2C3=C(CCCC3=O)OC3=C2C(=O)c2ccccc2C3=O)cc1 (stereo not given),-30.6% (active)
9,O=C(O)C(=Cc1c2ccccc2cc2ccccc12)C(=O)O,116%
10,COc1ccc(-c2nc3sccn3c2-c2ccnc(NCCNS(=O)(=O)c3ccc(C(F)(F)F)cc3)n2)cc1,30.2%
11,Nc1nc(N)c2c(n1)NC(c1cccc(Nc3ccnc4cc(C(F)(F)F)ccc34)c1)CC(c1ccc3c(c1)OCO3)=N2 (stereo not given),58%
12,O=C(/C=C/c1ccc(Cl)cc1)c1ccccc1,89.7%
13,Cc1cccc2c(=O)c3c(sc12)c(NCCNCCO)nc1ccccc13,-19.1% (active)
14,Cc1ccc(C(C)C)c(OCc2ccc(C(=O)N/N=C/c3cccc(O)c3O)cc2)c1,75.7%
15,CCc1cccc2c1S/C(=C/c1ccc(Cl)cc1)C2=O,93.6%
16,C#CCCCCCCC[C@@H]1OC(=O)[C@H]([C@@H](C)CC)NC(=O)[C@H]([C@@H](C)CC)NC(=O)CC(=O)[C@@H]1C,95.3%
17,CC(=O)N1CC(=O)NC1=S,95.9%
18,COc1ccc(OC)c([N+](=O)[O-])c1C(=O)CNC(C)=O,98%
19,NC(=O)c1c(NC(=O)c2ccc(Cl)cc2)sc2c1CCC(=O)C2,88.5%
20,COc1ccc(-n2ncn(CCCCCCn3cnn(-c4ccc(OC)cc4)c3=O)c2=O)cc1,84.8%
